Assay results published in the supplement of paper PMC6763611.

Test system: Plasmodium falciparum NF54
Experiment: growth inhibition relative to untreated control; higher = more inhibition
Settings: 1 µM; minimal medium (MM); 72 h
Summary of the method: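 In dark 96-well half-area plates, each well held 100 μL of P. falciparum NF54 ring-stage culture at 1% parasitemia and 1% hematocrit. The cultures received a single test-compound dose of 5 μM or 1 μM and were kept at 37 °C for 72 h, in minimal RPMI either plain or enriched with folate (2.2 μM), pABA (7.3 μM), pHBA (7.3 μM), tyrosine (111 μM), phenylalanine (90 μM) and tryptophan. SYBR Green staining gave growth inhibition, expressed against untreated wells, with uninfected erythrocytes serving as the background.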

Row | Compound | growth inhibition
1 | Cc1ccc(S(=O)(=O)n2cc(-c3ccnc(N)c3)c3cc(Br)cnc32)cc1 | > 100%
2 | Nc1nc(N)c2c3c(sc2n1)CN(Cc1ccccc1)CC3 | 96.8%
3 | CC(=O)N1CCN(c2ccc(Oc3ccc(Cl)cc3O)cc2)CC1 | 13.5%
4 | COc1cccc(-n2nnnc2S(C)(=O)=O)c1 | 29.5%
5 | Cc1ccc(NC(=O)c2cc(S(=O)(=O)NC(C)(C)C)ccc2C)nc1 | 52.9%
6 | Cc1[nH]c2cc(F)cc(F)c2c(=O)c1-c1ccc(Oc2ccc(OC(F)(F)F)cc2)cc1 | 97.7%
7 | CS(=O)(=O)N1CCC(Cn2nc(Cc3cccc4ccccc34)c3c(N)ncnc32)CC1 | < 0%
8 | CC(C)(C)c1cnc(NC(=O)c2ccccc2O)s1 | 7.86%
9 | COc1cc2ncnc(NC3CCN(Cc4ccccc4)CC3)c2cc1OC | 95.5%
10 | CS(=O)(=O)c1cccc(-c2cnc3[nH]cc(-c4ccc(CCC(=O)O)cc4)c3c2)c1 | 70.7%
11 | Cc1c[nH]c(CCNC(=O)c2cc(-c3ccc(Cl)cc3)cs2)n1 | > 100%
12 | COc1cc(C2=NCCN2)ccc1-c1cn(-c2cccc(C3=NCCN3)c2)nn1 | 86.7%
13 | COc1cccc(-c2cc3c(Nc4cccnc4)nccc3[nH]2)c1 | 18.4%
14 | CN(C)CCNC(=O)N1CCCN(c2ncnc3cc(-c4ccccc4)sc23)CC1 | 99.2%
15 | O=C(N[C@H](Cc1ccccc1)C(=O)Nc1ccccc1N1CCOCC1)c1cccs1 | 2.12%
16 | CC(C(=O)Nc1ccc2oc(-c3ccncc3)nc2c1)c1ccccc1 (stereo unspecified) | < 0%
17 | FC(F)(F)c1nnc2ccc(Cl)nn12 | 7.29%
18 | Cc1nc(-c2ccccn2)nc(N(C)CCc2ccccc2)c1Cl | 23.4%
19 | CCCn1nnc(NC(=O)COc2ccc(C3CCCCC3)cc2)n1 | < 0%

Row | Compound | growth inhibition
20 | O=C(NCCc1ccn(-c2ccccc2)n1)C1CCCCC1 | 20.1%
21 | Nc1cccnc1Nc1ccc(Cl)cc1 | < 0%
22 | COC(=O)c1c(NC(=O)c2cc3ccccc3oc2=O)sc2c1CCN(Cc1ccccc1)C2 | 8.51%
23 | CCN(CC)CCCCCCNc1cc(OC)cc2c(C)ccnc12 | 92.8%
24 | CCS(=O)(=O)N(Cc1ccco1)Cc1cc2ccc(C)cc2nc1O | 33.5%
25 | CCNC(=O)C(C)Nc1nc(-c2cccnc2)nc2sc(C)c(C)c12 (stereo unspecified) | < 0%
26 | Cc1nn(C(=O)Nc2cccc(C(F)(F)F)c2)c(C)c1Sc1ncccn1 | < 0%
27 | CCc1nc2ccc(Cl)cn2c1C(=O)NCc1ccc(N2CCC(c3ccc(OC(F)(F)F)cc3)CC2)cc1 | < 0%
28 | Cc1ccc2oc(-c3cc(NC(=O)Cc4ccccc4)ccc3Cl)nc2c1 | 6.84%
29 | COc1cc(CN2CCC3(C=Cc4ccccc43)CC2)cc2c1OCO2 | < 0%
30 | CC(C)C(Oc1cccc2ccccc12)C(=O)O (stereo unspecified) | 13.6%
31 | O=C(C(Cc1c[nH]c2ccccc12)NS(=O)(=O)c1ccc(Cl)cc1)N1CCCCC1 (stereo unspecified) | 56.9%
32 | O=C1COCc2ccc(Br)cc2N1Cc1ccc(C(F)(F)F)cc1 | 96.7%
33 | Nc1ncc(-c2cn[nH]c2)cc1-c1nc2cc(Cl)cnc2[nH]1 | 97%
34 | COc1ccccc1C(C)NCC(=O)Nc1cc(C(F)(F)F)ccc1Cl (stereo unspecified) | 85.5%
35 | Cc1ccc(-c2cc(C(=O)Nc3cccnc3)c3cc(Br)ccc3n2)cc1 | 95.2%
36 | O=C(NCc1ccoc1)N1CCN(Cc2ccc3c(c2)OCO3)CC1 | 6.98%
37 | CCCCOC(=O)Nc1cc2nc(C3CCCCC3)[nH]c2cc1N1CCCC1 | 15.4%
38 | O=C(Nc1ccc(N2CCNCC2)nc1)c1oc(-c2ccccc2)nc1C(F)(F)F | > 100%

Same assay, conditions: 5 µM; MM + chorismate end-products (CM screening medium); 72 h

Row | Compound | growth inhibition
39 | Cc1ccc(S(=O)(=O)n2cc(-c3ccnc(N)c3)c3cc(Br)cnc32)cc1 | 97.8%
40 | Nc1nc(N)c2c3c(sc2n1)CN(Cc1ccccc1)CC3 | 60.8%
41 | CC(=O)N1CCN(c2ccc(Oc3ccc(Cl)cc3O)cc2)CC1 | < 0%
42 | COc1cccc(-n2nnnc2S(C)(=O)=O)c1 | 35%
43 | Cc1ccc(NC(=O)c2cc(S(=O)(=O)NC(C)(C)C)ccc2C)nc1 | 93%
44 | Cc1[nH]c2cc(F)cc(F)c2c(=O)c1-c1ccc(Oc2ccc(OC(F)(F)F)cc2)cc1 | 87.3%
45 | CS(=O)(=O)N1CCC(Cn2nc(Cc3cccc4ccccc34)c3c(N)ncnc32)CC1 | 42.7%
46 | CC(C)(C)c1cnc(NC(=O)c2ccccc2O)s1 | 51.6%
47 | COc1cc2ncnc(NC3CCN(Cc4ccccc4)CC3)c2cc1OC | 99.3%
48 | CS(=O)(=O)c1cccc(-c2cnc3[nH]cc(-c4ccc(CCC(=O)O)cc4)c3c2)c1 | > 100%
49 | Cc1c[nH]c(CCNC(=O)c2cc(-c3ccc(Cl)cc3)cs2)n1 | 97.3%
50 | COc1cc(C2=NCCN2)ccc1-c1cn(-c2cccc(C3=NCCN3)c2)nn1 | > 100%
51 | COc1cccc(-c2cc3c(Nc4cccnc4)nccc3[nH]2)c1 | 94.2%
52 | CN(C)CCNC(=O)N1CCCN(c2ncnc3cc(-c4ccccc4)sc23)CC1 | > 100%
53 | O=C(N[C@H](Cc1ccccc1)C(=O)Nc1ccccc1N1CCOCC1)c1cccs1 | 47.7%
54 | CC(C(=O)Nc1ccc2oc(-c3ccncc3)nc2c1)c1ccccc1 (stereo unspecified) | < 0%
55 | FC(F)(F)c1nnc2ccc(Cl)nn12 | < 0%
56 | Cc1nc(-c2ccccn2)nc(N(C)CCc2ccccc2)c1Cl | 82.9%
57 | CCCn1nnc(NC(=O)COc2ccc(C3CCCCC3)cc2)n1 | < 0%

Row | Compound | growth inhibition
58 | O=C(NCCc1ccn(-c2ccccc2)n1)C1CCCCC1 | < 0%
59 | Nc1cccnc1Nc1ccc(Cl)cc1 | 47.3%
60 | COC(=O)c1c(NC(=O)c2cc3ccccc3oc2=O)sc2c1CCN(Cc1ccccc1)C2 | 5.7%
61 | CCN(CC)CCCCCCNc1cc(OC)cc2c(C)ccnc12 | 81.2%
62 | CCS(=O)(=O)N(Cc1ccco1)Cc1cc2ccc(C)cc2nc1O | 87.4%
63 | CCNC(=O)C(C)Nc1nc(-c2cccnc2)nc2sc(C)c(C)c12 (stereo unspecified) | 16.8%
64 | Cc1nn(C(=O)Nc2cccc(C(F)(F)F)c2)c(C)c1Sc1ncccn1 | 80.1%
65 | CCc1nc2ccc(Cl)cn2c1C(=O)NCc1ccc(N2CCC(c3ccc(OC(F)(F)F)cc3)CC2)cc1 | 91%
66 | Cc1ccc2oc(-c3cc(NC(=O)Cc4ccccc4)ccc3Cl)nc2c1 | 26.4%
67 | COc1cc(CN2CCC3(C=Cc4ccccc43)CC2)cc2c1OCO2 | < 0%
68 | CC(C)C(Oc1cccc2ccccc12)C(=O)O (stereo unspecified) | < 0%
69 | O=C(C(Cc1c[nH]c2ccccc12)NS(=O)(=O)c1ccc(Cl)cc1)N1CCCCC1 (stereo unspecified) | 96.8%
70 | O=C1COCc2ccc(Br)cc2N1Cc1ccc(C(F)(F)F)cc1 | > 100%
71 | Nc1ncc(-c2cn[nH]c2)cc1-c1nc2cc(Cl)cnc2[nH]1 | > 100%
72 | COc1ccccc1C(C)NCC(=O)Nc1cc(C(F)(F)F)ccc1Cl (stereo unspecified) | 88.6%
73 | Cc1ccc(-c2cc(C(=O)Nc3cccnc3)c3cc(Br)ccc3n2)cc1 | 98.3%
74 | O=C(NCc1ccoc1)N1CCN(Cc2ccc3c(c2)OCO3)CC1 | < 0%
75 | CCCCOC(=O)Nc1cc2nc(C3CCCCC3)[nH]c2cc1N1CCCC1 | 85.8%
76 | O=C(Nc1ccc(N2CCNCC2)nc1)c1oc(-c2ccccc2)nc1C(F)(F)F | 96.6%
